Experimental data from PubChem BioAssay AID1159580 (chemical genetic matrix, 2015).
“And” between values parts separate entries of the source, which are not always exact repeats. Equal entries are not always repeated. Hit rate of the full screen: of about 5,500 compounds, about 2,000 (36%) were called active. Another 18% or so got no clear call; they are omitted. No stated cut-off is given here; in the data, active means normalized growth mostly below about 0.91 (no sharp cut-off); inconclusive means no clear call, values can overlap the other calls; inactive means mostly above about 0.92. The list shows a part of the results.

Experiment: chemical genetic growth profiling, strain panel (AID 1159580);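 further: tested at 20 µM; growth read once vehicle control cultures reached saturation at 30 °C; 1 = growth at the plate median or of vehicle wells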
Settings: S. cerevisiae deletion strains, growth OD

Measured: normalized growth

COC(=O)C(O)c1ccccc1 (stereo unspecified)
inactive: locus YAL021C, strain ccr4, stronger effect = lower value 1.02 | locus YAL026C, strain drs2, stronger effect = lower value 1.01 | locus YAL030W, strain snc1, stronger effect = lower value 0.984 | locus YBL061C, strain skt5, stronger effect = lower value 0.996 | locus YBR009C, strain hhf1, stronger effect = lower value 1.01 | locus YBR021W, strain FUR4, stronger effect = lower value 1.06 | locus YBR023C, strain chs3, stronger effect = lower value 1.01 | locus YBR171W, strain sec66, stronger effect = lower value 0.99 | locus YBR229C, strain ROT2, stronger effect = lower value 0.999 | locus YBR231C, strain swc5, stronger effect = lower value 0.961 | locus YBR279W, strain paf1, stronger effect = lower value 0.999 | locus YCL011C, strain gbp2, stronger effect = lower value 1.02 | locus YCL016C, strain dcc1, stronger effect = lower value 1.02 | locus YCL029C, strain bik1, stronger effect = lower value 0.982 | locus YCL069W, strain vba3, stronger effect = lower value 1 | locus YCR088W, strain abp1, stronger effect = lower value 0.99 | locus YDL005C, strain med2, stronger effect = lower value 0.984 | locus YDL035C, strain GPR1, stronger effect = lower value 1.05 | locus YDL040C, strain nat1, stronger effect = lower value 0.991 | locus YDL074C, strain BRE1, stronger effect = lower value 1.05 | locus YDL101C, strain DUN1, stronger effect = lower value 0.977 | locus YDL134C, strain PPH21, stronger effect = lower value 0.964 | locus YDL185W, strain tfp1, stronger effect = lower value 0.949 | locus YDL192W, strain arf1, stronger effect = lower value 1.01 | locus YDR001C, strain nth1, stronger effect = lower value 0.99 | locus YDR069C, strain doa4, stronger effect = lower value 0.996 | locus YDR101C, strain arx1, stronger effect = lower value 1.05 | locus YDR137W, strain rgp1, stronger effect = lower value 1.01 | locus YDR159W, strain sac3, stronger effect = lower value 0.973 | locus YDR162C, strain NBP2, stronger effect = lower value 0.975 | locus YDR195W, strain ref2 0.909 | locus YDR297W, strain sur2, stronger effect = lower value 0.992 | locus YDR318W, strain mcm21, stronger effect = lower value 0.985 | locus YDR334W, strain swr1, stronger effect = lower value 0.98 | locus YDR335W, strain msn5, stronger effect = lower value 1.01 | locus YDR388W, stronger effect = lower value 0.973 | locus YDR392W, strain spt3, stronger effect = lower value 1.02 | locus YDR502C, strain sam2, stronger effect = lower value 0.969 | locus YEL003W, strain gim4, stronger effect = lower value 0.99 | locus YEL037C, strain rad23, stronger effect = lower value 0.992 | locus YEL061C, strain CIN8 (second series), stronger effect = lower value 0.983 | locus YEL061C, strain CIN8, stronger effect = lower value 0.991 | locus YER015W, strain faa2, stronger effect = lower value 1.01 | locus YER016W, strain bim1, stronger effect = lower value 0.993 | locus YER110C, stronger effect = lower value 0.984 | locus YER111C, strain swi4, stronger effect = lower value 0.981 | locus YER155C, strain BEM2 (second series), stronger effect = lower value 0.978 | locus YER155C, strain BEM2, stronger effect = lower value 0.988 | locus YER167W, strain BCK2, stronger effect = lower value 1.01 | locus YFR010W, strain ubp6, stronger effect = lower value 0.974 | locus YGL078C, strain dbp3, stronger effect = lower value 0.974 | locus YGL086W, strain mad1, stronger effect = lower value 0.996 | locus YGL167C, strain pmr1, stronger effect = lower value 0.995 | locus YGL173C, strain kem1, stronger effect = lower value 0.981 | locus YGL227W, strain vid30, stronger effect = lower value 1 | locus YGL240W, strain doc1, stronger effect = lower value 0.99 | locus YGL248W, strain PDE1, stronger effect = lower value 0.983 | locus YGL253W, strain hxk2, stronger effect = lower value 0.983 | locus YGR078C, strain PAC10, stronger effect = lower value 0.974 | locus YGR135W, strain pre9, stronger effect = lower value 0.941 | locus YGR229C, strain SMI1, stronger effect = lower value 0.961 | locus YGR252W, strain gcn5, stronger effect = lower value 1.02 | locus YHR013C, strain ard1, stronger effect = lower value 1 | locus YHR027C, strain rpn1, stronger effect = lower value 0.986 | locus YHR030C, strain SLT2, stronger effect = lower value 1.02 | locus YHR079C, strain IRE1 (second series), stronger effect = lower value 0.971 | locus YHR079C, strain IRE1, stronger effect = lower value 0.996 | locus YHR094C, strain hxt1, stronger effect = lower value 0.983 | locus YHR129C, strain ARP1, stronger effect = lower value 0.993 | locus YHR142W, strain chs7, stronger effect = lower value 1.02 | locus YHR200W, strain rpn10, stronger effect = lower value 0.963 | locus YIL066C, strain RNR3, stronger effect = lower value 1.02 | locus YIL073C, strain SPO22, stronger effect = lower value 0.977 | locus YIL125W, strain kgd1, stronger effect = lower value 1 | locus YIR030C, strain dcg1, stronger effect = lower value 0.975 | locus YJL092W, strain hpr5, stronger effect = lower value 0.991 | locus YJL095W, strain BCK1 (second series), stronger effect = lower value 0.985 | locus YJL095W, strain BCK1, stronger effect = lower value 0.963 and 1.01 | locus YJL115W, strain asf1, stronger effect = lower value 0.981 | locus YJL129C, strain trk1, stronger effect = lower value 0.992 | locus YJL134W, strain LCB3, stronger effect = lower value 0.992 | locus YJL154C, strain vps35, stronger effect = lower value 0.986 | locus YJL164C, strain tpk1, stronger effect = lower value 1.03 | locus YJL166W, strain qcr8, stronger effect = lower value 1.04 | locus YJL168C, strain set2, stronger effect = lower value 0.976 | locus YJL187C, strain SWE1 (second series), stronger effect = lower value 0.98 | locus YJL187C, strain SWE1, stronger effect = lower value 0.997 | locus YJR043C, strain POL32, stronger effect = lower value 1.09 | locus YJR066W, strain TOR1, stronger effect = lower value 0.939 | locus YKL009W, strain mrt4, stronger effect = lower value 1.05 | locus YKL068W, stronger effect = lower value 0.982 | locus YKL085W, strain MDH1 (second series), stronger effect = lower value 0.976 | locus YKL085W, strain MDH1, stronger effect = lower value 0.976 | locus YKL160W, strain elf1, stronger effect = lower value 1.04 | locus YKL190W, strain CNB1, stronger effect = lower value 0.975 | locus YKR001C, strain vps1, stronger effect = lower value 1.02 | locus YKR026C, strain gcn3, stronger effect = lower value 0.981 | locus YKR091W, strain srl3, stronger effect = lower value 0.993 | locus YLL001W, strain dnm1, stronger effect = lower value 0.985 | locus YLL026W, stronger effect = lower value 0.991 | locus YLL041C, strain sdh2, stronger effect = lower value 1.02 | locus YLR027C, strain aat2, stronger effect = lower value 1.02 | locus YLR039C, strain RIC1, stronger effect = lower value 1 | locus YLR058C, strain SHM2, stronger effect = lower value 1.01 | locus YLR102C, strain apc9, stronger effect = lower value 0.981 | locus YLR113W, strain HOG1, stronger effect = lower value 0.983 | locus YLR221C, strain rsa3, stronger effect = lower value 0.999 | locus YLR258W, strain gsy2, stronger effect = lower value 1.02 | locus YLR262C, strain YPT6 (second series), stronger effect = lower value 1.05 | locus YLR268W, strain sec22, stronger effect = lower value 1.03 | locus YLR320W, strain mms22, stronger effect = lower value 0.999 | locus YLR342W, strain FKS1, stronger effect = lower value 1 | locus YLR357W, strain rsc2, stronger effect = lower value 0.983 | locus YLR370C, strain arc18, stronger effect = lower value 0.994 | locus YLR371W, strain rom2, stronger effect = lower value 0.983 | locus YLR384C, strain iki3, stronger effect = lower value 0.98 | locus YLR418C, strain cdc73, stronger effect = lower value 0.953 | locus YML016C, strain PPZ1, stronger effect = lower value 0.977 | locus YML032C, strain rad52, stronger effect = lower value 1.01 | locus YML120C, strain ndi1, stronger effect = lower value 1.01 | locus YML124C, strain tub3, stronger effect = lower value 0.988 | locus YMR058W, strain fet3, stronger effect = lower value 1 | locus YMR078C, strain ctf18, stronger effect = lower value 0.974 | locus YMR125W, strain sto1, stronger effect = lower value 0.998 | locus YMR129W, stronger effect = lower value 0.995 | locus YMR205C, strain PFK2, stronger effect = lower value 1.02 | locus YMR223W, strain ubp8, stronger effect = lower value 0.975 | locus YMR231W, strain pep5, stronger effect = lower value 0.977 | locus YMR307W, strain GAS1, stronger effect = lower value 1.22 | locus YNL067W, strain RPL9B, stronger effect = lower value 0.965 | locus YNL071W, strain lat1, stronger effect = lower value 1.01 | locus YNL153C, strain GIM3, stronger effect = lower value 0.964 | locus YNL183C, strain NPR1, stronger effect = lower value 0.946 | locus YNL209W, strain ssb2, stronger effect = lower value 1.01 | locus YNL233W, strain BNI4, stronger effect = lower value 0.993 | locus YNL248C, strain rpa49, stronger effect = lower value 0.983 | locus YNL250W, strain rad50, stronger effect = lower value 0.943 | locus YNL271C, strain bni1, stronger effect = lower value 0.968 | locus YNL298W, strain CLA4, stronger effect = lower value 0.989 | locus YNL307C, strain MCK1, stronger effect = lower value 0.985 | locus YNL322C, strain KRE1 (second series), stronger effect = lower value 0.992 | locus YNR049C, strain mso1, stronger effect = lower value 0.993 | locus YNR052C, strain pop2, stronger effect = lower value 0.975 | locus YOL012C, strain htz1 0.732 | locus YOL147C, strain pex11, stronger effect = lower value 0.986 | locus YOR001W, strain rrp6, stronger effect = lower value 0.964 | locus YOR061W, strain CKA2, stronger effect = lower value 1.02 | locus YOR069W, strain VPS5, stronger effect = lower value 0.992 | locus YOR070C, strain gyp1, stronger effect = lower value 1.01 | locus YOR080W, strain dia2, stronger effect = lower value 0.98 | locus YOR083W, strain WHI5, stronger effect = lower value 1.05 | locus YOR106W, strain vam3, stronger effect = lower value 1.02 | locus YOR136W, strain idh2, stronger effect = lower value 0.989 | locus YOR144C, strain elg1, stronger effect = lower value 0.998 | locus YOR184W, strain ser1, stronger effect = lower value 1.09 | locus YOR231W, strain MKK1, stronger effect = lower value 1.01 | locus YOR265W, strain rbl2, stronger effect = lower value 0.998 | locus YOR270C, strain vph1, stronger effect = lower value 1.01 | locus YOR290C, strain snf2, stronger effect = lower value 1.06 | locus YOR316C, strain cot1, stronger effect = lower value 0.966 | locus YPL051W, strain arl3, stronger effect = lower value 0.979 | locus YPL078C, strain atp4, stronger effect = lower value 1.04 | locus YPL106C, strain sse1, stronger effect = lower value 0.997 | locus YPL240C, strain hsp82, stronger effect = lower value 0.993 | locus YPL241C, strain CIN2, stronger effect = lower value 0.986 | locus YPL256C, strain CLN2, stronger effect = lower value 0.978 | locus YPR119W, strain clb2, stronger effect = lower value 0.952 | locus YPR141C, strain kar3, stronger effect = lower value 0.961 | locus YPR163C, strain tif3, stronger effect = lower value 0.983 | locus YPR167C, strain met16, stronger effect = lower value 0.979 | strain wtn01, stronger effect = lower value 1.01
